# Hits are enriched below; roughly 5.4% of the tested compounds scored in any of these assays.
# CtBP-E1A blk: inhibitors of CtBP/E1A interaction. AlphaScreen GST-E1A/His-CtBP binding, 1536-well; hits give low values. activity change, % (no concentration beside the values). hit rate 0.49% among 340,000. AID 651724; in the data active = activity change below about -65%; inconclusive = mostly about -30% to -63%; note: % is set by controls: 0 for no effect and ±100 for the full control effect
#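 In 5 uL wells, 23 nL compound meets equimolar GST-E1A and His-CtBP (5X stock 125 nM each) for 2 h, 37 °C. Beads (5X, 50 ug/mL) then 1 h, 37 °C, dark.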
# Gal4-VP16 FLuc: counter-screen for ROR gamma inhibitors: Gal4-VP16 reporter | Potency, µM (highest dose often 53.6 µM), without a hit: at the highest dose activity, negative = inhibition, usual class: inhibitors | Drosophila S2 Gal4-VP16 UAS-luciferase, luminescence, 20 h | hit rate 3.5% among 310,000 | AID 2546;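 note: Gal4-VP16 expression switched on by copper sulfate through the metallothionein promoter; potency is the fitted concentration of half-maximal effect; % is set by controls: 0 for no effect and ±100 for the full control effect; nearly all actives have a fitted effect of over 50% in size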
# RORgamma inh: ROR gamma (mouse) transcription inhibition | hit rate 5.4% among 310,000 | Potency, µM (highest dose often 53.6 µM), for the others: top-dose activity change, negative = inhibition, hits mostly inhibitors | P51450 | AID 2551 | Drosophila S2 Gal4-RORgamma UAS-luciferase reporter, 20 h; note: potency is the fitted concentration of half-maximal effect; % is set by controls: 0 for no effect and ±100 for the full control effect; nearly all actives have a fitted effect of over 60% in size
# Target sequence (P51450 whole entry, looked up, the tested form may be a part): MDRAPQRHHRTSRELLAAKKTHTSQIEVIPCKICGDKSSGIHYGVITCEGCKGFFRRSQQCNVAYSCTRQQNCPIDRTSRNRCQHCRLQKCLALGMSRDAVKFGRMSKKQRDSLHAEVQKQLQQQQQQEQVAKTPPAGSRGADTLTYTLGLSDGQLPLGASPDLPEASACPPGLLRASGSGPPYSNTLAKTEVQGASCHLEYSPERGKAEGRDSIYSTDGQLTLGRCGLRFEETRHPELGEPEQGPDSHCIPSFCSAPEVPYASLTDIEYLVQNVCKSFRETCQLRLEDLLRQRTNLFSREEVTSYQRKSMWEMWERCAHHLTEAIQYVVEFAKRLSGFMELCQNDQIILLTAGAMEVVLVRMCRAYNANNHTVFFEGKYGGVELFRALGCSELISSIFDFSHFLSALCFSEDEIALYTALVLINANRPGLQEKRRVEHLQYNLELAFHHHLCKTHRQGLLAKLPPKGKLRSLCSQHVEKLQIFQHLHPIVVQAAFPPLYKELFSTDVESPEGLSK
#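 Stable Schneider cell line, Gal4 DNA-binding domain fused to ROR gamma, UAS-luciferase. Cmpd 1 hr RT → CuSO4 700 uM final → 20 hr RT → luciferase reagent 10 min → luminescence.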
# p53 reactivation: re-activators of mutant p53. H1299 p53-A138V BP100-luciferase reporter, luminescence, 24 h. Potency, µM (top dose mostly 92.2 µM), without a hit: at the top dose activity change, positive = activation, usual class: activators. hit rate 0.063% among 320,000. AID 504706; note: potency is the fitted concentration of half-maximal effect; % of control where 0% means no effect; nearly all actives have a fitted effect of over 45% in size
#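 H1299 (p53-null), stable ts p53-A138V + BP100-Luc; 1000 cells/well, Opti-MEM/10% FBS; cpd 4 pt, 1:5; 24 h, 37 deg C, 5% CO2; detection reagent 10 min RT; luminescence.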
# Six1-Eya2 inh: inhibitors of human Six1/Eya2 interaction. Q15475+O00167. AlphaScreen GST-Six1/His-Eya2 binding, biochemical; hits give low values. activity change, % (no concentration beside the values). hit rate 0.56% among 360,000. AID 651725; in the data active = activity change below about -65%; inconclusive = mostly about -30% to -63%; note: % is set by controls: 0 for no effect and ±100 for the full control effect
#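 AlphaScreen luminescence read after one hour at 37 °C in darkness. Pin-transferred compounds met GST-Six1 and His-Eya2 protein (5X stock 250 nM/500 nM) plus glutathione donor and Ni-chelate acceptor beads (5X, 50 ug/mL).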
# * marks the source's active call; other numbers are inactive results; u = inconclusive; x = not tested or not shown; [ ] = remark or other dose. Unless noted, calls come from the whole dose curve; as a rule, active = well fitted curve in the direction sought with a large enough effect; inconclusive = small, poorly fitted or top-dose-only effect, or another doubt; inactive = no such curve, though single readings can be large; an effect the other way counts as inactive or inconclusive.
SMILES,CtBP-E1A blk,Gal4-VP16 FLuc,RORgamma inh,p53 reactivation,Six1-Eya2 inh
Cc1ccc(C(=O)Nc2ccc(C(=O)N3CCCCC3)cc2)cc1,x,-6%,15%,-1%,5
COc1nc(NCc2ccco2)nc(NC2CCCCC2)n1,-2,u,u,26%,-6
Cc1nc2cc(NC(=O)c3ccco3)ccc2n1C,5,u,16µM*,-25%,9
COc1ccccc1Nc1nc(N)nc(CSC(=S)N2CCCCC2C)n1 (configuration not stated),-4,7.1µM*,7.9µM*,u,0
O=C(OC[C@@H]1O[C@@](O)(COC(=O)c2cccnc2)[C@H](OC(=O)c2cccnc2)[C@H]1OC(=O)c1cccnc1)c1cccnc1,x,6%,1%,x,x
O=c1c([N+](=O)[O-])cn(Cc2ccccc2)c(=O)n1Cc1ccccc1,-2,x,x,x,-8
CCc1cc2cc(C)cc(C)c2[nH]c1=S,0,-20%,7.1µM*,3%,0
CCN1CCN(C(=O)c2ccc(COc3cccc(Cl)c3)o2)CC1,14,-6%,9%,-7%,1
COC(=O)c1ccccc1NC(=S)NC(=O)COc1ccc(C)cc1,2,x,x,x,5
O=Nc1c(O)n(Cc2ccc(Cl)cc2)c2ccccc12,-5,11µM*,u,-6%,-4
COC(=O)c1c(N2C(=O)CC(Sc3ncccc3C(=O)O)C2=O)sc(C)c1C (configuration not stated),-14,-2%,-6%,-2%,0
COc1ccc(Cn2c(O)c(C=Nc3ccc(OC)cc3)c3ccccc3c2=O)cc1,4,-11%,3%,-2%,5
Cn1c(-c2ccccc2)cc2ccccc21,0,6%,45%,1%,18
COc1ccc(N=Nc2ccc3ccccc3c2)c(O)c1,x,u,-30%[1.91 µM],x,u
CC(=O)c1sc(Nc2ccc3c(c2)OCO3)nc1C,0,x,x,x,0
COc1ccccc1C(=O)NNC(=S)NC(=O)c1cc(OC)c(OC)c(OC)c1,-15,18%,u,3%,-2
COc1ccccc1N1CCN(/N=C/C=C/c2ccccc2[N+](=O)[O-])CC1,-65*,-18%,-18%,12%,u
C[C@H](NC(=O)c1nc[nH]c1C(=O)NCc1ccccc1)c1ccccc1,1,x,x,-3%,-11
CCN(CC)S(=O)(=O)c1cccc(C(=O)N/N=C/c2cc(OC)c(O)c(OC)c2)c1,-24,-3%,5%,9%,u
CCOC(=O)c1[nH]c2cc(OC)c(OC)cc2c1NC(=O)C(C)N1CCN(Cc2ccccc2)CC1 (configuration not stated),-65*,-25%,0%,-8%,u
c1ccc(-c2noc(C3CCC3)n2)nc1,0,16%,5%,4%,2
Cc1ccc(-n2c(Cc3ccccc3)n[nH]c2=S)c(C)c1,-21,u,1.6µM*,-1%,7
CN(C)CCCNC(=O)/C(=C\C=C\c1ccccc1)NC(=O)c1ccc([N+](=O)[O-])cc1,-14,-1%,28%,1%,45
NC(=O)c1ccccc1NC(=O)/C=C/C(=O)O,3,1%,28%,6%,7
C=CCNC(=S)NNC(=O)C(CC(C)C)CC(C)O (configuration not stated),13,-6%,-20%,-3%,12
SMILES,CtBP-E1A blk,Gal4-VP16 FLuc,RORgamma inh,p53 reactivation,Six1-Eya2 inh
C/C(CC(=O)Nc1cccc(Cl)c1Cl)=N\NC(=O)c1ccccc1N,-5,-83%,13µM*,1%,-4
Cc1cccc(C)c1-n1c(C)cc(/C=N/NC(=O)CSc2ncccn2)c1C,0,16µM*,u,-5%,-22
COCCN(C(=S)Nc1c(C)cc(C)cc1C)C(C)c1cccs1 (configuration not stated),2,2%,10µM*,7%,0
O=CN1CCN(C(=S)Nc2ccc(OC(F)F)cc2)CC1,x,-3%,29%,5%,1
CN[C@@H]1[C@H](O[C@H]2[C@H](O[C@H]3[C@H](O)[C@@H](O)[C@H](N=C(N)N)[C@@H](O)[C@@H]3N=C(N)N)O[C@@H](C)[C@]2(O)C=O)O[C@@H](CO)[C@H](O)[C@H]1O,x,-9%,-2%,x,x
Cc1cccc(C(=O)O/N=C(\N)c2ccccn2)c1,4,10µM*,13µM*,0%,4
CCC1=NN(C(=O)c2cccc([N+](=O)[O-])c2)C(O)(c2ccc(C)cc2)C1 (configuration not stated),-4,5.6µM*,5µM*,7%,-13
CC(=O)c1sc(NC(=O)CCS(=O)(=O)c2ccccc2)nc1C,-30,u,13µM*,-34%,-20
N/C(=N\OC(=O)Cc1ccccc1)c1ccccn1,-3,10%,-1%,u,0
O=C(c1cc(=O)[nH]c2ccccc12)N1CCN(c2ccccc2)CC1,x,7%,-17%,-2%,-4
Cc1cc(C)nc(N/N=C/c2cc(C)n(CC(F)(F)F)c2C)n1,x,u,8.9µM*,3%,-6

# High-throughput results: PubChem, National Center for Advancing Translational Sciences (NCATS)
